In all, about 5,500 compounds went through this assay and about 2,000 (36%) were called active. Inconclusive results (about 18%) are left out. Rule as the data show it: active = normalized growth mostly below about 0.91 (no sharp cut-off); inconclusive = no clear call, values can overlap the other calls; inactive = mostly above about 0.92. Some of the results follow.
Assay: chemical genetic growth profiling, strain panel (AID 1159580);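 also: tested at 20 µM; growth read once vehicle control cultures reached saturation at 30 °C; 1 = growth at the plate median or of vehicle wells; lower values mean less growth of the strain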
Details: S. cerevisiae deletion strains, growth OD

Measured: normalized growth

[Li+]
inactive: locus YAL013W, strain DEP1, hits give low values 1.01 | locus YAL040C, strain CLN3, hits give low values 0.996 | locus YCL061C, strain MRC1 (second series), hits give low values 1.01 | locus YDR150W, strain NUM1, hits give low values 1.02 | locus YDR363W, strain ESC2, hits give low values 1.01 | locus YER002W, strain NOP16, hits give low values 1 | locus YGR229C, strain SMI1, hits give low values 1.02 | locus YMR307W, strain GAS1, hits give low values 0.994 | locus YNL175C, strain NOP13, hits give low values 1 | locus YNL197C, strain WHI3, hits give low values 1.02 | locus YNL224C, strain SQS1, hits give low values 1 | locus YOR083W, strain WHI5 (second series), hits give low values 1.01 | locus YPL241C, strain CIN2, hits give low values 1.01

c1ccc(-c2ccc(C(c3ccccc3)n3ccnc3)cc2)cc1 (configuration not stated)
active: locus YAL021C, strain ccr4, hits give low values 0.0644 | locus YAL026C, strain drs2, hits give low values 0.0618 | locus YAL030W, strain snc1, hits give low values 0.0587 | locus YBL061C, strain skt5, hits give low values 0.0709 | locus YBR009C, strain hhf1, hits give low values 0.0624 | locus YBR023C, strain chs3, hits give low values 0.0697 | locus YBR171W, strain sec66, hits give low values 0.0929 | locus YBR231C, strain swc5, hits give low values 0.0689 | locus YBR279W, strain paf1, hits give low values 0.0719 | locus YCL011C, strain gbp2, hits give low values 0.0606 | locus YCL016C, strain dcc1, hits give low values 0.0733 | locus YCL069W, strain vba3, hits give low values 0.066 | locus YCR088W, strain abp1, hits give low values 0.0692 | locus YDL005C, strain med2, hits give low values 0.0767 | locus YDL040C, strain nat1, hits give low values 0.0668 | locus YDR001C, strain nth1, hits give low values 0.067 | locus YDR069C, strain doa4, hits give low values 0.0703 | locus YDR137W, strain rgp1, hits give low values 0.127 | locus YDR159W, strain sac3, hits give low values 0.0937 | locus YDR195W, strain ref2 0.13 | locus YDR297W, strain sur2, hits give low values 0.0659 | locus YDR334W, strain swr1, hits give low values 0.0716 | locus YDR335W, strain msn5, hits give low values 0.0638 | locus YDR392W, strain spt3, hits give low values 0.0713 | locus YEL003W, strain gim4, hits give low values 0.0535 | locus YEL037C, strain rad23, hits give low values 0.0622 | locus YEL061C, strain CIN8 (second series), hits give low values 0.0652 | locus YER015W, strain faa2, hits give low values 0.0699 | locus YER016W, strain bim1, hits give low values 0.0698 | locus YER111C, strain swi4, hits give low values 0.0902 | locus YER155C, strain BEM2 (second series), hits give low values 0.0914 | locus YFR010W, strain ubp6, hits give low values 0.0846 | locus YGL167C, strain pmr1, hits give low values 0.124 | locus YGL173C, strain kem1, hits give low values 0.0886 | locus YGL227W, strain vid30, hits give low values 0.077 | locus YGL240W, strain doc1, hits give low values 0.108 | locus YGL253W, strain hxk2, hits give low values 0.0596 | locus YHR013C, strain ard1, hits give low values 0.105 | locus YHR027C, strain rpn1, hits give low values 0.0776 | locus YHR030C, strain SLT2, hits give low values 0.105 | locus YHR079C, strain IRE1, hits give low values 0.13 | locus YHR142W, strain chs7, hits give low values 0.0799 | locus YJL092W, strain hpr5, hits give low values 0.0642 | locus YJL095W, strain BCK1 (second series), hits give low values 0.0592 | locus YJL095W, strain BCK1, hits give low values 0.127 | locus YJL115W, strain asf1, hits give low values 0.087 | locus YJL129C, strain trk1, hits give low values 0.102 | locus YJL154C, strain vps35, hits give low values 0.0754 | locus YJL164C, strain tpk1, hits give low values 0.0615 | locus YJL166W, strain qcr8, hits give low values 0.0657 | locus YJL187C, strain SWE1, hits give low values 0.0683 | locus YJR066W, strain TOR1, hits give low values 0.0151 | locus YKL160W, strain elf1, hits give low values 0.0739 | locus YKR026C, strain gcn3, hits give low values 0.0725 | locus YKR091W, strain srl3, hits give low values 0.066 | locus YLL001W, strain dnm1, hits give low values 0.0668 | locus YLL026W, hits give low values 0.0595 | locus YLL041C, strain sdh2, hits give low values 0.0629 | locus YLR027C, strain aat2, hits give low values 0.0596 | locus YLR113W, strain HOG1, hits give low values 0.164 | locus YLR221C, strain rsa3, hits give low values 0.0622 | locus YLR258W, strain gsy2, hits give low values 0.0654 | locus YLR262C, strain YPT6 (second series), hits give low values 0.0894 | locus YLR320W, strain mms22, hits give low values 0.0767 | locus YLR342W, strain FKS1, hits give low values 0.0755 | locus YLR357W, strain rsc2, hits give low values 0.128 | locus YLR370C, strain arc18, hits give low values 0.0619 | locus YLR384C, strain iki3, hits give low values 0.0674 | locus YML120C, strain ndi1, hits give low values 0.0564 | locus YMR058W, strain fet3, hits give low values 0.068 | locus YMR125W, strain sto1, hits give low values 0.082 | locus YMR129W, hits give low values 0.0621 | locus YMR205C, strain PFK2, hits give low values 0.0925 | locus YMR231W, strain pep5, hits give low values 0.179 | locus YNL071W, strain lat1, hits give low values 0.0616 | locus YNL183C, strain NPR1, hits give low values 0.0338 | locus YNL209W, strain ssb2, hits give low values 0.0868 | locus YNL248C, strain rpa49, hits give low values 0.0877 | locus YNL322C, strain KRE1 (second series), hits give low values 0.08 | locus YNR049C, strain mso1, hits give low values 0.0653 | locus YOR001W, strain rrp6, hits give low values 0.075 | locus YOR070C, strain gyp1, hits give low values 0.0635 | locus YOR080W, strain dia2, hits give low values 0.0729 | locus YOR083W, strain WHI5, hits give low values 0.0687 | locus YOR106W, strain vam3, hits give low values 0.0685 | locus YOR231W, strain MKK1, hits give low values 0.141 | locus YOR265W, strain rbl2, hits give low values 0.0651 | locus YOR270C, strain vph1, hits give low values 0.0985 | locus YOR290C, strain snf2, hits give low values 0.0719 | locus YPL051W, strain arl3, hits give low values 0.0743 | locus YPL078C, strain atp4, hits give low values 0.07 | locus YPL106C, strain sse1, hits give low values 0.116 | locus YPL240C, strain hsp82, hits give low values 0.0631 | locus YPL256C, strain CLN2, hits give low values 0.153

— PubChem BioAssay AID1159580 (chemical genetic matrix, 2015)
